Bioassay records: PubChem BioAssay, National Center for Advancing Translational Sciences (NCATS)
PTAP TSG101 blk – qHTS Assay for Iinhibitors of HIV-1 Budding by Blocking the Interaction of PTAP/TSG101. 340,000 tested, under 10 active. Tumor susceptibility gene 101 protein (Homo sapiens), Q99816. Fluorescence polarization, FITC-PTAP peptide / Tsg101 binding. Potency, µM (series often up to 115 µM), for the others: at the highest dose activity change, negative = inhibition, hits mostly inhibitors; active = well fitted inhibition curve with a large enough effect in the main read-out, with a control signal flat, not every such curve was filed as active; inconclusive = small, poorly fitted or top-dose-only effect, or effect the other way, or a change in a side signal; inactive = no such curve, though single readings can be large or run the other way; also: potency is read from the fitted curve at half-maximal effect; % of control where 0% means no effect
Target sequence (Q99816 whole entry, looked up): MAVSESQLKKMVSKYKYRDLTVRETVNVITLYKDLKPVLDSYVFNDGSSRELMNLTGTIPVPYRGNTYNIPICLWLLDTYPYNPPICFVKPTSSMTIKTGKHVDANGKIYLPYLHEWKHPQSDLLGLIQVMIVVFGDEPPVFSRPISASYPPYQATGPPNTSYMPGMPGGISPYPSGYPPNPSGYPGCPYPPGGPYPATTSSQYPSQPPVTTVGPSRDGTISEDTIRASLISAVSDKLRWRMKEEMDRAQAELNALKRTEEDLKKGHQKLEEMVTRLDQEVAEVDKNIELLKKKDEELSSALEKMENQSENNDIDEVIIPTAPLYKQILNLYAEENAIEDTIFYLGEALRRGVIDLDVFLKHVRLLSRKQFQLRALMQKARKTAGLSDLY
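FP read-out: FITC-PTAP peptide, 50 nM final, binding Tsg101 binding domain, 10 uM final; 20 min, r.t.; 10 mM HEPES pH 7.5, 0.15 M NaCl, 0.01% Tween 20, 3 mM EDTA, 0.1 mM TCEP.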
pAkt inh – HTS Assay for Inhibitors of Akt Phophorylation: Primary Screen; AID 651550, 2012; activity change, % for hits at 50 µM; Neuro2A IGF-stimulated pAkt S473 HTRF, 20 min; stronger effect = lower value; hit rate 0.32% among 360,000; in the data active = activity change below about -80%; inconclusive = mostly about -51% to -80%; also: % is scaled to controls: 0 for no effect and ±100 for the full control effect
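Single-point screen (50 µM final compound) in Neuro2A cells stimulated 20 min with 6 nM IGF at 37 deg C. After lysis, Ser473-phosphorylated Akt read by HTRF (ex 330 nm, em 615/665 nm) as the 665/615 ratio.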
Vif-APOBEC3G blk – qHTS for Inhibitors of Vif-A3G Interactions: qHTS | Potency, µM (highest dose often 46.1 µM), without a hit: at the top dose activity, negative = active, hits mostly inhibitors | HeLa A3G-eYFP + Vif (tagged APOBEC3G with the HIV-1 protein that degrades it), YFP fluorescence, overnight | AID 602310, 2012 | DNA dC->dU-editing enzyme APOBEC-3G (Homo sapiens), Q9HC16 | hit rate 0.076% among 410,000; also: potency is read from the fitted curve at half-maximal effect; % is scaled to controls: 0 for no effect and ±100 for the full control effect; nearly all actives have a fitted effect of over 60% in size
Target sequence (Q9HC16 whole entry, looked up): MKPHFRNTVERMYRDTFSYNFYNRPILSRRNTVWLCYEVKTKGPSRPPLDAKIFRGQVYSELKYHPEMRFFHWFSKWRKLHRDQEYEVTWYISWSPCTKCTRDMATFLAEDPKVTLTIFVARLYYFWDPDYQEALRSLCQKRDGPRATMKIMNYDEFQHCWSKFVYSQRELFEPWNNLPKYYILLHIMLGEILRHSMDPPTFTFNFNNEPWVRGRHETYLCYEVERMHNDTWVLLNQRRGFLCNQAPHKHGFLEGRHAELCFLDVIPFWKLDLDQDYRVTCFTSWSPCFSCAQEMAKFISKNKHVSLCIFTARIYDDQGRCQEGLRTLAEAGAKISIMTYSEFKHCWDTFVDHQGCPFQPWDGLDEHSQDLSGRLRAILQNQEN
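Read-out is eYFP fluorescence (Ex 488/Em 500-530) from Vif-expressing HeLa A3G-eYFP cells; more signal means A3G escaped Vif-mediated degradation. Cells plated overnight, compound pinned in, incubated overnight at 37 deg C.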
ALOX12 inh – Primary qHTS assay for inhibitors of human arachidonate 12S-lipoxygenase (ALOX12): Round 2. Potency, µM (top dose mostly 108 µM), inactives show top-dose activity change, negative = inhibition, most hits filed as inhibitors. hit rate 1.1% among 580,000. Polyunsaturated fatty acid lipoxygenase ALOX12 (Homo sapiens), P18054. AID 1671190, 2021. purified 12hLO, xylenol orange hydroperoxide absorbance; also: potency is read from the fitted curve at half-maximal effect; % is scaled to controls: 0 for no effect and ±100 for the full control effect
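Purified human 12hLO (150 nM final) in 25 mM Hepes, 0.01% Triton X-100, pH 7.0 was preincubated 15 min at room temperature with compound. Then 40 uM arachidonic acid was added, 30 min. Hydroperoxide was read by Fe-XO absorbance ratio 573/405 nm.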
S-ASM inh – Inhibitors of Secretory Acid Sphingomyelinase (S-ASM): qHTS; Sphingomyelin phosphodiesterase (Homo sapiens), P17405; placental ASM, HMU-PC fluorogenic substrate, 60 min; Potency, µM (titrated, usually from 57.5 µM), for the others: top-dose activity change, negative = inhibition, hits mostly inhibitors; hit rate 0.006% among 340,000; AID 504937, 2011; also: potency is read from the fitted curve at half-maximal effect
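qHTS format. ASM enzyme prepared from human placenta hydrolyses the fluorogenic substrate HMU-PC0 (9 uM final) over 60 min at 37 °C after a 10 min compound preincubation.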
Vif-APOBEC3F blk – qHTS for Inhibitors of Vif-A3F Interactions: qHTS. HeLa A3F-eYFP + Vif (tagged APOBEC3F with the HIV-1 protein that degrades it), YFP fluorescence increase. Potency, µM (titrated, usually from 46.1 µM), without a hit: top-dose activity, negative = active. hit rate 0.2% among 390,000. AID 602313, 2012; also: potency is read from the fitted curve at half-maximal effect; % of control where 0% means no effect; nearly all actives have a fitted effect of over 65% in size
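HeLa cells stably expressing Vif plus C-terminally eYFP-tagged A3F were seeded, incubated overnight at 37 deg C, dosed with compound, incubated overnight again at 37 deg C. Yellow fluorescence (Ex 488/Em 500-530) reported blocked Vif-mediated A3F-eYFP degradation.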
Active calls of the source: *; i = inactive; ? = inconclusive; . = no result given; ! = not active in a repeat; [ ] = remark or other dose. A selection: hits, their analogues and other compounds. The true share with any hit is near 1.4%. Unless noted, calls follow the shape of the dose curve; as a rule, active = well fitted curve in the direction sought with a large enough effect; inconclusive = small, poorly fitted or top-dose-only effect, or another doubt; inactive = no such curve, though single readings can be large; an effect the other way counts as inactive or inconclusive.

SMILES | PTAP TSG101 blk | pAkt inh | Vif-APOBEC3G blk | ALOX12 inh | S-ASM inh | Vif-APOBEC3F blk
N#Cc1c(N)nc(SCC(=O)NCCc2ccccc2)c(C#N)c1-c1cccs1 | 7% | -89%* | 2% | -21% | 407% | 8%
CC(C)(Oc1ccc(Cl)cc1)C(=O)Oc1ccc(-c2ccc(C#N)cc2)cc1 | . | . | . | 1% | . | .
O=C(/C=C/c1ccc(O)c(O)c1)c1ccc(O)cc1O | . | . | . | 8.9µM* | . | .
OC(CNCc1ccco1)Cn1c2ccc(Br)cc2c2cc(Br)ccc21 (stereo not drawn) | -2% | i | -4% | 6.3µM* | ? | -10%
Cc1cc(C)c(NC(=S)NC(=O)c2ccc(-c3ccccc3)cc2)c(C)c1 | -1% | i | 0% | 22µM* | 1% | 1%
COc1ccc(OC)c(NC(=O)c2cc(-c3cc(C)cc(C)c3O)n[nH]2)c1 | -2% | i | 0% | 24% | 9% | 11µM*
CC(Sc1nnc(C2CC2)n1-c1ccccc1)c1nnc(-c2ccc(F)cc2)o1 (stereo not drawn) | . | . | . | 6% | . | .
O=C(CSC(=S)N1CCCC1)c1cc(Br)cc(Br)c1O | -1% | i | -8% | 14µM* | 2% | ?
Cn1c(C(=O)Nc2ccc(Cl)cc2)cc2cc(Cl)ccc21 | -1% | i | -2% | 18µM* | -4% | 0%
O=C(NC1CCCCC1)c1ccc2c(Cl)c3c(nc2c1)CCCC3 | . | . | . | 9% | . | .
C/C(=N\Nc1nc(-c2ccccc2)cs1)c1cccs1 | -8% | i | 0% | 45µM* | . | 7%
Cc1cc(NS(=O)(=O)c2ccc(NC(=S)NC(=O)c3ccc(C(C)(C)C)cc3)cc2)no1 | 0% | i | -2% | 7.1µM* | -19% | 0%
O=C(NNC(=S)NC(=O)c1cccc([N+](=O)[O-])c1)c1ccc(Br)cc1 | -5% | i | 0% | 40µM* | -4% | -11%
C/C(=N\NC(=O)Cc1cccs1)c1cccc2ccccc12 | . | . | . | -22% | . | .
O=C(OCC(=O)N1CCCC1)c1cc(-c2ccco2)nc2ccccc12 | . | . | . | 6.3µM* | . | .
O=C(Nc1nc2c(F)cccc2s1)C1CC1 | 0% | i | 0% | 9% | 6% | 6%
O=C(Nc1ccccc1C(=O)O)c1cccc(NC(=O)c2ccccc2Br)c1 | 0% | i | -6% | ? | 8% | -12%
COc1nc(-c2ccccc2)ccc1-c1noc(-c2ccco2)n1 | -1% | i | -1% | 20µM* | -1% | -11%
NC(=O)c1cccc(-c2n[nH]c3c2CC(=O)N(Cc2ccccc2)C3)c1 | . | . | . | 0%[176 µM] | . | .
COC(=O)CNC(=O)c1cc(-c2ccccc2)nc2ccccc12 | . | . | . | 5% | . | .
Cc1ccc(Nc2c(-c3ccccn3)nc3ccc(Br)cn23)cc1 | . | . | -2% | 4% | . | 0%
CC(=O)N1c2ccccc2Sc2ccc3ccccc3c21 | . | i | -6% | 9% | . | -4%
O=C(N/N=C/c1ccc(O)cc1)c1csc2ccccc12 | -1% | -107%* | -10% | -21% | -10% | -7%
CCN(Cc1ccccc1)c1ccc(/C=C(\C#N)c2ccccn2)cc1 | -9% | i | -12% | ? | 6% | 22µM*
CC1(CCBr)C(=O)N(c2ccccc2)c2ccccc21 (stereo not drawn) | -2% | i | -3% | -20% | 3% | -1%
SMILES | PTAP TSG101 blk | pAkt inh | Vif-APOBEC3G blk | ALOX12 inh | S-ASM inh | Vif-APOBEC3F blk
O=[N+]([O-])c1cc(C(F)(F)F)ccc1NCCNC(=S)Nc1ccc(Cl)cc1 | -7% | i | -11% | 40µM* | ? | -5%
c1ccc(Oc2ncnc3sc(-c4ccccc4)cc23)cc1 | . | . | . | 20% | . | .
CC(=O)NC1(C)CCN(Cc2cccc(-c3ccccc3)c2)C1 (stereo not drawn) | . | . | . | -17%[176 µM] | . | .
CNc1nc2c(c(=O)n(C)c(=O)n2C)n1CC(O)COc1ccc(C)cc1 (stereo not drawn) | . | . | . | -50% | . | .
COC(=O)C1=C(C)NC(=O)NC1c1ccc(OC)cc1 (stereo not drawn) | . | . | . | 8% | . | .
COCCN(CCOC)Cc1cc(=O)oc2ccccc12 | . | i | -5% | 18µM* | . | .
COc1ccc(-c2cc(=O)c3cc(OCC(=O)Nc4ccccc4)ccc3o2)cc1 | . | . | . | 47% | . | .
CN(C)c1ccc(NC(=S)N[C@H]2CO[C@H]3[C@@H]2OC[C@H]3OC(=O)Nc2cccc3ccccc23)cc1 | . | . | . | 11% | . | .
CN1C(=O)C(CC(=O)N2CCN(C(c3ccccc3)c3ccccc3)CC2)N(C)C1=O (stereo not drawn) | -6% | -115%* | -9% | -18% | 4% | 4%
CCOc1ccc(S(=O)(=O)NCCO)c2ccccc12 | . | . | . | 7% | . | .
O=C(OCCC12CC3CC(CC(C3)C1)C2)c1ccc(NCc2cc(O)ccc2O)cc1 | 2% | i | ? | 5.6µM* | -23% | ?
Fc1cccc(CCN2C(=S)NC[C@@H]2CC2CCCCC2)c1 | 0% | i | 1% | 40µM* | -7% | 2%
C#CC(C)(CC)NC(=O)c1ccccc1C(=O)O (stereo not drawn) | . | . | . | -10% | . | .
O=C(c1ccc2c(c1)OCO2)N1CCC(c2nc3c(nnn3Cc3cccc(Cl)c3)c(=O)[nH]2)CC1 | . | . | . | 13µM* | . | .
COc1ccc(CN2CCN(C(=O)c3cc4ccc(OC)cc4nc3C)CC2)cc1 | . | . | . | 37% | . | .
O=C(NC1(C(=O)O)CCCCC1)C1CCC1 | . | . | . | 4% | . | .
C/C(=N\NC(=O)c1ccc(F)cc1)c1cccc(NC(=O)c2ccco2)c1 | -2% | -95%* | -1% | 418% | 3% | -11%
Cc1sc(N2CCOCC2)nc1-c1ccc(NS(C)(=O)=O)cc1 | . | . | . | 35µM* | . | .
COc1cc2c(cc1OC)CN(C(=O)c1oc3ccc(F)cc3c1C)CC2 | . | . | . | -25% | . | .
Cc1cccc(N(C)S(=O)(=O)c2c(-c3cccc(F)c3)csc2C(=O)NCc2ccccn2)c1 | . | . | . | 29% | . | .
CNC(=S)N/N=C/c1c(C)c(C(=O)c2ccc(F)cc2)n2ccccc12 | -6% | i | -9% | 35µM* | -8% | -6%
C/C(CCc1ccccc1)=N\NC(=S)NCCc1ccccc1 | -7% | i | 7% | 40µM* | -1% | ?
